Compound activity (PubChem)
KCNQ2 pot = enhances the rat KCNQ2 potassium channel | B-score at 10 µM | 310,000 tested, 0.54% active | CHO-K1 KCNQ2, FluxOR thallium flux fluorescence; stronger effect = higher value | O88943;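 active = fluorescence ratio B-score at least 3 SD of library B-scores, with initial fluorescence B-score within 3 of them, cut at about 5.3 in these data; same plate scores as AID 2156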;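 also: B-score of peak minus minimum over baseline fluorescence ratio after K+ and Tl+ stimulus; positive B-score means potentiation of KCNQ2 with more thallium influx and brighter signal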
Target sequence (O88943 whole entry, looked up): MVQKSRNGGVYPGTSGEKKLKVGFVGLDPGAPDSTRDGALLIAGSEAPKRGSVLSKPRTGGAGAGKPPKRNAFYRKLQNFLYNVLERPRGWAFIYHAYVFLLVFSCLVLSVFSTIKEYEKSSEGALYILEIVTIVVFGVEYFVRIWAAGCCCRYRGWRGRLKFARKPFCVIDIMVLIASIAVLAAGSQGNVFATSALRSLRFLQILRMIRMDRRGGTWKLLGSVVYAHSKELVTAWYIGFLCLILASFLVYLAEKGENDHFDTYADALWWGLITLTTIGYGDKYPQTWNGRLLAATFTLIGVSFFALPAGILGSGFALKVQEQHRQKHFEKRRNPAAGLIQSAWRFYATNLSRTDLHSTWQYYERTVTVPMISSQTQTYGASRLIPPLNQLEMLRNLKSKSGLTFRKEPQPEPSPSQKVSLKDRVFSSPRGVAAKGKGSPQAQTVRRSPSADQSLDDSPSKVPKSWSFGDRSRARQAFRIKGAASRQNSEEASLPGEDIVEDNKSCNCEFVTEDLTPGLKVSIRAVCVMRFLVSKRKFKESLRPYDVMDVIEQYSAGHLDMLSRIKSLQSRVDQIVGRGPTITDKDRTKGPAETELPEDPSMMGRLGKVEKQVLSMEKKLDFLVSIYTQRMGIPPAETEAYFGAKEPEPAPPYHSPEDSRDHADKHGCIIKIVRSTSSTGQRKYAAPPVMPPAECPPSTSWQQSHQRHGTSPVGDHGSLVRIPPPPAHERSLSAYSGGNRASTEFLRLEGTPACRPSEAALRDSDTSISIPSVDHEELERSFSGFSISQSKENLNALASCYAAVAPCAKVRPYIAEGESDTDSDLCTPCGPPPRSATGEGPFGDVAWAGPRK
KCNQ2 inh = KCNQ2 (rat) channel inhibition | O88943 | CHO-K1 KCNQ2, FluxOR thallium flux, 20 min; stronger effect = lower value | B-score at 10 µM | 310,000 tested, 1.1% active | AID 2156;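 active = fluorescence ratio B-score at most minus 3 library SDs, with starting brightness B-score within 2 library SDs, cut at about -5.5 in these data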
* = called active by the depositor. Hits are enriched below; roughly 1.6% of the tested compounds scored in any of these assays.

What do the screens show for `COc1ccc(N2CC(O)(c3ccc(F)cc3)[N+]3=C2CCCC3)cc1` (centres undefined)?
KCNQ2 inh: inactive

Results for C=CCOC(=O)/C(=C\c1ccccc1)NC(=O)c1ccc(C)cc1 ?
KCNQ2 inh: inactive

How did CCOc1ccc(C(=O)Nc2cc(C)on2)cc1OCC do in these assays?
KCNQ2 pot: 0.02; KCNQ2 inh: inactive

How did O=C(CSCc1c(F)cccc1Cl)NCCSCc1ccco1 do in these assays?
KCNQ2 inh: inactive

How did Cc1cccc(NC(=O)NC2CC3CCC(C2)N3Cc2ccco2)c1 (centres undefined) do in these assays?
KCNQ2 pot: 0.93; KCNQ2 inh: inactive

What do the screens show for `O=c1oc2ccccc2c(Nc2cccc3ccccc23)c1[N+](=O)[O-]`?
KCNQ2 pot: 3.42; KCNQ2 inh: inactive

What do the screens show for `Cc1ccc(C(=O)N/N=C(/CC(=O)c2cccs2)C(F)(F)F)cc1`?
KCNQ2 pot: 12.8*; KCNQ2 inh: inactive

How did CCOC1=C/C(=C/c2c(N)n3nc(-c4ccccc4)sc3nc2=O)C=CC1=O do in these assays?
KCNQ2 pot: -6.88; KCNQ2 inh: -6.88*

How did O=C1C[C@@H](c2ccccc2)Oc2cc(O)cc(O)c21 do in these assays?
KCNQ2 pot: 0.64; KCNQ2 inh: inactive

How did COC(=O)CSC(=S)N1CCCC(C)C1 (centres undefined) do in these assays?
KCNQ2 pot: 0.01; KCNQ2 inh: inactive

What do the screens show for `CCOC(=O)c1ccc(N2C(=O)CC(NC3CCN(C(=O)c4ccc(F)cc4)CC3)C2=O)cc1` (centres undefined)?
KCNQ2 pot: -9.5; KCNQ2 inh: -9.5*

Results for O=C(Nc1ccc(Br)cc1)C(c1ccccc1)c1ccccc1 ?
KCNQ2 pot: 0.4; KCNQ2 inh: inactive

Results for C(=N\NC(=Nc1ccccc1)c1ccccn1)/c1ccccn1 ?
KCNQ2 inh: inactive

What do the screens show for `Cc1ccc(C)c(N2CCN(c3ccc(N4C(=O)COCC4=O)cc3[N+](=O)[O-])CC2)c1`?
KCNQ2 inh: inactive

How did COc1ccc(S(=O)(=O)Nc2cc3c4c(oc3c3ccccc23)CC(C)(C)CC4=O)cc1 do in these assays?
KCNQ2 pot: -6.45; KCNQ2 inh: -6.45*

What do the screens show for `CCOc1ccc(OCCCC(=O)NCCOc2ccccc2OC)cc1`?
KCNQ2 inh: inactive

What do the screens show for `C/C(=N\NS(=O)(=O)c1ccc(C)cc1)c1ccc(Br)s1`?
KCNQ2 pot: 0.78; KCNQ2 inh: inactive

Results for CCN1C(=O)C(CC(=O)Nc2ccc(OC)cc2)N(CCc2ccc(F)cc2)C1=S (centres undefined) ?
KCNQ2 pot: -7.53; KCNQ2 inh: -7.53*

What do the screens show for `Cc1cccc2cc(C(c3nnnn3Cc3ccccc3)N3CCN(C)CC3)c(=O)[nH]c12` (centres undefined)?
KCNQ2 inh: inactive

What do the screens show for `CCc1ccc(NC(=O)CSCc2nc(N)nc(Nc3ccccc3CC)n2)cc1`?
KCNQ2 pot: 15.5*; KCNQ2 inh: inactive

How did CN(C)C(=O)c1c2c(nc3ccccc13)-c1ccccc1CC2 do in these assays?
KCNQ2 pot: -6.14; KCNQ2 inh: -6.14*

How did Cc1ccc(Cl)cc1NC(=O)COC(=O)CC1CC2CCC1C2 (centres undefined) do in these assays?
KCNQ2 inh: inactive

What do the screens show for `COC(=O)C1C(O)=C(C=Nc2cccc3ccccc23)C(=O)CC1(C)C` (centres undefined)?
KCNQ2 pot: -5.97; KCNQ2 inh: -5.97*

What do the screens show for `C/C(=C1/SC(N2CCOCC2)=NC1=O)c1ccc(Br)cc1`?
KCNQ2 pot: 1.82; KCNQ2 inh: inactive

Results for Cc1cc(C)c(C#N)c(SCC(=O)c2cc(C)n(CCc3ccccc3)c2C)n1 ?
KCNQ2 pot: -6.44; KCNQ2 inh: -6.44*

What do the screens show for `O=C(Nc1ccccc1)NC1CCCCC1`?
KCNQ2 pot: 0.04; KCNQ2 inh: inactive

Results for Cc1nn(C)cc1/C=C1\SC(=S)NC1=O ?
KCNQ2 pot: 0.35; KCNQ2 inh: inactive

Results for COc1ccccc1CNC(=O)C(C)n1cccc1C(=O)c1ccccc1 (centres undefined) ?
KCNQ2 pot: -5.71; KCNQ2 inh: -5.71*

What do the screens show for `N/C(CC1CC1(Cl)Cl)=N\OC(=O)c1ccccc1` (centres undefined)?
KCNQ2 pot: -8.59; KCNQ2 inh: -8.59*

How did O=C(Nc1cccc(Cl)c1N1CCCC1)c1cc2ccccc2o1 do in these assays?
KCNQ2 pot: -6.23; KCNQ2 inh: -6.23*

How did COc1ccc(C(=O)c2c(C)c3ccccc3n2CC(O)CNC(C)C)cc1 (centres undefined) do in these assays?
KCNQ2 pot: 0.75; KCNQ2 inh: inactive

How did N=C1S/C(=C\c2ccco2)C(=O)N1c1nccs1 do in these assays?
KCNQ2 pot: 9.12*; KCNQ2 inh: inactive

How did NC(=O)c1ccc(SCC(=O)OCC(=O)N2CCCC2=O)c([N+](=O)[O-])c1 do in these assays?
KCNQ2 pot: 0.56; KCNQ2 inh: inactive

Results for Cc1nc2scc(-c3ccccc3)c2c(=O)n1/N=C/c1ccco1 ?
KCNQ2 pot: -6.42; KCNQ2 inh: -6.42*

How did CCOC(=O)c1c(-c2ccccc2)csc1NC(=O)c1ccc(S(=O)(=O)N2CCOCC2)cc1 do in these assays?
KCNQ2 inh: inactive

How did O=C(/C=C/c1ccccc1O)c1ccco1 do in these assays?
KCNQ2 inh: inactive

What do the screens show for `CCCCNC(=O)Nc1nc(SCC(=O)OCC)n[nH]1`?
KCNQ2 inh: inactive

Results for CC(=O)c1sc(N/N=C\c2ccc(Br)cc2)nc1C ?
KCNQ2 pot: 0.53; KCNQ2 inh: inactive

Results for COc1ccc(OC)c(CNn2c(-c3cccc(C)c3)nc3ccccc3c2=O)c1 ?
KCNQ2 pot: -5.69; KCNQ2 inh: -5.69*

How did CCN1CCN(C(=O)c2ccc3c(c2)S(=O)(=O)c2ccccc2C3=O)CC1 do in these assays?
KCNQ2 inh: inactive

What do the screens show for `Cc1ccc(C(=O)C(C)[n+]2cccc(C(N)=O)c2)cc1` (centres undefined)?
KCNQ2 pot: 0.16; KCNQ2 inh: inactive

Results for Cc1cccc(-n2ncc3c2CCCC3NC(=O)Cn2cccn2)c1C (centres undefined) ?
KCNQ2 pot: 1.15; KCNQ2 inh: inactive

What do the screens show for `C=CCn1c(SCC(=O)Nc2cccc(C(=O)OC)c2)nnc1C(C)NC(=O)c1cccs1` (centres undefined)?
KCNQ2 pot: 0.39; KCNQ2 inh: inactive

What do the screens show for `CCN(CC)CCCNC(=S)N1CCN(c2nc3ccccc3n2CC)CC1`?
KCNQ2 pot: 0.61; KCNQ2 inh: inactive

How did CC1=CC(C)(C)N2C(=O)C3(NCCc4c3[nH]c3ccccc43)c3cc(C)cc1c32 (centres undefined) do in these assays?
KCNQ2 inh: inactive

How did O=C(Nc1ccccn1)c1cc(-c2cccc(Cl)c2)nc2ccccc12 do in these assays?
KCNQ2 pot: -5.64; KCNQ2 inh: -5.64*

What do the screens show for `CC(=O)N1N=C(c2ccccc2)CC1c1ccc(F)cc1` (centres undefined)?
KCNQ2 inh: inactive

What do the screens show for `CCc1c(C)sc(NC(=O)C2CCCO2)c1C#N` (centres undefined)?
KCNQ2 inh: inactive

What do the screens show for `CS(=O)(=O)N(Cc1ccc(C(=O)NCc2ccco2)cc1)c1ccccc1`?
KCNQ2 pot: 1.43; KCNQ2 inh: inactive

What do the screens show for `COc1ccc(S(=O)(=O)N2CCCC(C(=O)N3CCOCC3)C2)cc1Cl` (centres undefined)?
KCNQ2 pot: -5.59; KCNQ2 inh: -5.59*

What do the screens show for `CCC(C)n1cnc2c(c1=O)c1nc3ccccc3nc1n2Cc1ccc2c(c1)OCO2` (centres undefined)?
KCNQ2 pot: 0.06; KCNQ2 inh: inactive
